Data from PubChem BioAssay AID504848 (National Center for Advancing Translational Sciences (NCATS), 2011).
Where “and” joins values, the source holds several entries; their conditions need not be identical. Equal entries are not always repeated. The whole screen tested about 2,300 compounds, of which about 1,400 (61%) were called active. Not shown: some 29% with an inconclusive outcome. Calls come from the whole dose curve; as a rule, active = well fitted inhibition curve with a large enough effect; inconclusive = small, poorly fitted or top-dose-only effect, or effect the other way; inactive = no such curve, though single readings can be large or run the other way. So high a share suggests a set chosen from earlier hits. This is one part of the list.

experiment: Confirmation screen for delayed death inhibitors of the malarial parasite plastid, 96 hour incubation; note: nearly all actives have a fitted effect of over 60% in size; details: P. falciparum luciferase growth in erythrocytes; series mostly up to 28.7 µM
Excerpt: The goal of this screen is to discover new antimalarial compounds that act by inhibiting the development of the apicoplast in the malarial parasite Plasmodium falciparum. The biochemical processes that make this organelle essential for erythrocytic stage parasites are not well understood. However, antibiotics, such as azithromycin and tetracycline, which target the apicoplast translational machinery, have a potent antimalarial effect. […] We have developed a cell-based assay that measures parasite growth based on the expression of an integrated copy of a firefly luciferase reporter. To detect small molecules that cause this "delayed death phenotype, erythrocytes infected with the luciferase-expressing parasites were incubated with compounds for either one or two generations, corresponding to 48 and 96 hours, respectively. Compounds that inhibit parasite growth in the second generation, but not the first, should be enriched in antimalarials that target the apicoplast. Growth inhibition is detected by a decrease in luciferase activity. MLPCN Grant: R21 NS059500 Assay Provider: David Fidock and Eric Ekland, Columbia University Keywords: NIH Roadmap, MLPCN, MLI, MLSMR, qHTS, NCGC, qHTS, malaria, luciferase, viability
Four microliters of culture medium (RPMI 1640 with 0.5% w/v Albumax (GIBCO), 24 mM sodium bicarbonate and 10 ug/mL gentamycin) were dispensed by a Multi-drop Combi into white solid 1536-well plates (Grenier) and 23 nL compound was added by a pin tool. Four microliters of infected erythrocytes (2% hematocrit, 0.1% parasitemia final concentration) in culture medium were dispensed and the plates incubated for 96 hours at 37 C in 5% CO2. Two microliters of luciferase detection reagent was added and luminescence was detected by a ViewLux (PerkinElmer) reader
Potency is the fitted concentration of half-maximal effect.

| SMILES | Potency |
| --- | --- |
| COc1cc(C(=O)N/N=C/C23CC[C@@H](O)CC2(O)CC[C@@H]2[C@@H]3CCC3(C)C(C4=CC(=O)OC4)CCC23O)ccc1O (some centres undefined) | inactive |
| CC1=CC2/C=C(\C)CCC(O)C(O)/C=C/C(=O)C23C(=O)NC(CC(C)C)C3C1C (centres undefined) | 12.6 µM (active) |
| CC12CC[C@H]3[C@@H](CCC4(O)C[C@H](O)CCC34/C=N/NC(=O)c3ccccc3F)C1(O)CCC2C1=CC(=O)OC1 (some centres undefined) | inactive |
| COc1ccc(-c2cc(-c3ccccc3)[n+](C)c(-c3ccccc3)c2)cc1 | 2 µM (active) |
| COC(=O)C1=C(c2ccccc2OCc2ccccc2)C[C@@H]2CC[C@H]1N2C(=O)NCCOc1ccc(OC)cc1 | 12.6 µM (active) |
| C[C@@H]1C[C@@H]2O[C@H]2/C=C\C=C\C(=O)Cc2c(Cl)c(O)cc(O)c2C(=O)O1 | 7.08 µM (active) |
| C=C1C(=O)O[C@@H]2C[C@@H](C)[C@@H]3C=CC(=O)[C@@]3(C)[C@@H](O)[C@H]12 | 2 µM (active) |
| CC(C)(C)C(=O)C(Oc1ccc(Cl)cc1)n1ccnc1 (centres undefined) | 14.1 µM (active) |
| CN1C[C@H](C(=O)N[C@]2(C)O[C@@]3(O)[C@@H]4CCCN4C(=O)[C@H](Cc4ccccc4)N3C2=O)C[C@@H]2c3cccc4[nH]cc(c34)C[C@H]21 | 2.24 µM (active) |
| O=[N+]([O-])c1cccc2c([As](=O)(O)O)cccc12 | 1.12 µM (active) |
| CCN(CC)Cc1cc(Nc2ccnc3cc(Cl)ccc23)ccc1O | 89.1 nM (active) and 22.4 nM (active) |
| C/C1=C\[C@@H](C)C/C=C/[C@H]2[C@@H]3O[C@]3(C)[C@@H](C)[C@H]3[C@H](Cc4c[nH]c5ccccc45)NC(=O)[C@]32C(=O)/C=C/C(=O)[C@@H]1O | 0.891 µM (active) |
| O=C(CN1CC=C(c2ccccc2)CC1)NC(=O)NCc1ccccc1 | inactive |
| C[C@@H]1CC2(CCCC[N+]2(C)C)C[C@H]1C | 14.1 µM (active) |
| Cc1cc2ccccn2c1C(C[N+](=O)[O-])c1c(F)cccc1Cl (centres undefined) | 12.6 µM (active) |
| Cn1c(O)c(C=NC2C(=O)C3(C)CCC2C3(C)C)c(=O)n(C)c1=O (centres undefined) | inactive |
| O=C1/C(=C/c2ccccc2)C[C@@]2(O)[C@H]3Cc4ccc(O)c5c4[C@@]2(CCN3CC2CC2)C1O5 (some centres undefined) | 5.01 µM (active) |
| O=C1NC(=O)N(c2ccccc2)C(=O)/C1=C/C=C/c1ccco1 | inactive |
| CC[n+]1c(-c2ccccc2)c2cc(N)ccc2c2ccc(N)cc21 | 0.0282 µM (active) |
| Oc1ccc(-[n+]2c(-c3ccccc3)cc(-c3ccccc3)cc2-c2ccccc2)cc1 | 0.0794 µM (active) |

| SMILES | Potency |
| --- | --- |
| CN1C2CCC1/C(=C/c1ccccn1)C(=O)/C2=C\c1ccccn1 | 0.158 µM (active) |
| O=c1oc2ccccc2c(O)c1[C@H]1c2ccc(O)cc2Oc2c1c(=O)oc1ccccc21 | inactive |
| CC(C)CCOP(N)(=O)Oc1ccccc1 (centres undefined) | 3.98 µM (active) |
| CC[C@H]1CN2CCc3cc(OC)c(OC)cc3C2C[C@@H]1C[C@H]1NCCc2cc(OC)c(OC)cc21 (some centres undefined) | 0.0501 µM (active) |
| C[C@@H]1C[C@@H]([C@H](O)CC2CC(=O)NC(=O)C2)C(=O)[C@@H](C)C1 | 0.794 µM (active) |
| C[n+]1c2cc(N)ccc2cc2ccc(N)cc21 | 0.562 µM (active) |
| O=C(CCl)Nc1nccs1 | 6.31 µM (active) |
| CCn1c(=O)oc2cc(NC(=O)CCl)ccc21 | 2 µM (active) |
| Fc1ccc(C[n+]2c(-c3ccccc3)cc(-c3ccccc3)cc2-c2ccccc2)cc1 | 2 µM (active) |
| C[C@@H]1CC[C@H]2[C@@H](C)C(=O)O[C@@H]3OC4(C)CC[C@@H]1C32OO4 (some centres undefined) | 0.0398 µM (active) |
| CCC(C(=O)N1CCC2(CC1)OCCO2)n1c2ccccc2c2nc(=O)cc(C)n21 (centres undefined) | 11.2 µM (active) |
| CN1CCc2cc3c(c4c2C1Cc1ccccc1-4)OCO3 (centres undefined) | 0.562 µM (active) |
| C[C@H]1C[C@@H](C)C(=O)[C@@H]([C@H](O)CC2CC(=O)NC(=O)C2)C1 | 0.0316 µM (active) |
| CN(C)c1ccc(C(=O)N/N=C/C23CC[C@@H](O)CC2(O)CC[C@@H]2[C@@H]3CCC3(C)C(C4=CC(=O)OC4)CCC23O)cc1 (some centres undefined) | 12.6 µM (active) |
| C[C@@H]1O[C@@H](O[C@H]2C[C@@H](O)[C@]3(CO)[C@@H]4C(CC[C@]3(O)C2)[C@@]2(O)CC[C@H](C3COC(=O)C3)[C@@]2(C)C[C@H]4O)[C@H](O)[C@H](O)[C@H]1O (some centres undefined) | inactive |
| Cn1c(=O)oc2cc(NC(=O)CCl)ccc21 | 0.794 µM (active) |
| O=C(NC1CC2CCCC(C1)N2)c1ccccc1 (centres undefined) | 5.01 µM (active) |
| COc1ccc(Cn2c(N)c(C(=O)NCc3ccco3)c3nc4ccccc4nc32)cc1 | 3.98 µM (active) |
| C=CCn1c(O)c(N=Nc2c(C)n(C)n(-c3ccccc3)c2=O)c(=O)[nH]c1=S | 6.31 µM (active) |
| COc1cccc(-n2c(CN3CCN(C)CC3)nc3ccc([N+](=O)[O-])cc3c2=O)c1 | 15.8 µM (active) |

| SMILES | Potency |
| --- | --- |
| CCOc1cc2c(cc1OCC)-n1cccc1C(c1ccccc1F)NC2 (centres undefined) | 5.01 µM (active) |
| COc1ccc(-n2c(C)cc(C(=O)C[N+]34CCN(CC3)CC4)c2C)cc1 | 12.6 µM (active) |
| C=C1C(=O)O[C@@H]2C[C@@H](C)[C@@H]3C=CC(=O)[C@@]3(C)[C@@H](OC(=O)CC(=O)O[C@H]3[C@@H]4C(=C)C(=O)O[C@@H]4C[C@@H](C)[C@@H]4C=CC(=O)[C@]43C)[C@H]12 | 0.0282 µM (active) |
| Cc1ccc(N2C(=O)NC(=O)/C(=C\C=C\c3ccco3)C2=O)cc1 | inactive |
| C[n+]1c(-c2ccccc2)cc(-c2ccc(Cl)cc2)cc1-c1ccccc1 | 0.891 µM (active) |
| Cc1ccc(C(C)C)c(OCC(=O)N2CCN(Cc3nc4cc([N+](=O)[O-])ccc4n3C)CC2)c1 | inactive |
| CC(=O)N1CC(=O)Nc2ccc(Cl)cc2C1c1ccccc1 (centres undefined) | inactive |
| Cc1ccc(-c2nc(NC(=O)c3ccc(S(=O)(=O)N(CCC#N)CCC#N)cc3)sc2-c2ccccc2)cc1 | 11.2 µM (active) |
| COC(=O)c1nc(-c2ccc3c(n2)C(=O)C(N)=C(OC)C3=O)c(N)c(-c2ccc(OC)c(OC)c2O)c1C | 0.251 µM (active) |
| C[C@@H]1CC[C@H]2[C@@H](C)C(=O)O[C@@H]3O[C@@]4(C)CC[C@@H]1[C@]32OO4 | 0.0398 µM (active) |
| O=C(/C=C/c1cccs1)c1cc(Cl)ccc1OC(=O)N1CCOCC1 | 11.2 µM (active) |
| CCOP(=O)(OCC)C(O)c1ccc(OC)cc1OC (centres undefined) | inactive |
| CC(C)c1ccc(N2C(=O)NC(=O)/C(=C\C=C\c3ccco3)C2=O)cc1 | inactive |
| CC[C@H]1CN2CCc3cc(OC)c(OC)cc3[C@H]2C[C@@H]1C[C@@H]1NCCc2cc(OC)c(OC)cc21 | 0.501 µM (active) |
| C=C1C(O)[C@@H]2O[C@]3(CC[C@H](/C=C/C(C)[C@@H]4CC(C)=CC5(O[C@H](C[C@@](C)(O)C(=O)O)CCC5O)O4)O3)CC[C@H]2O[C@@H]1C(O)CC(C)[C@H]1OC2(CCCCO2)CCC1C (some centres undefined) | 0.0631 µM (active) |
| CCCNS(=O)(=O)c1ccc(OCC(=O)N2CCN(Cc3ccc4c(c3)OCO4)CC2)c(C)c1 | 11.2 µM (active) |
| CC(C)c1oc(=O)cc2c1[C@@H](O)[C@H]1OC(=O)[C@@]3(C)CC[C@@H](O)[C@@]2(C)C13 (some centres undefined) | 7.94 µM (active) |
| C=C[C@H]1CN2CC[C@H]1C[C@@H]2[C@@H](O)c1ccnc2ccccc12 | 0.199 µM (active) |
| CC[C@H]1CN2CCc3cc(OC)c(OC)cc3[C@@H]2C[C@@H]1C[C@H]1NCCc2cc(OC)c(OC)cc21 | 0.224 µM (active) |
